Measured values published in PubChem BioAssay.
Unmarked numbers belong to inactive results. Where a call stands in place of a potency, no number is given. For some assays here: Potency and affinity values are given separately. Active and inactive are the calls of the source. Unless noted, the rule behind the calls is not given here.

Key:
[1] = antimalarial activity against Dd2 strain (AID 2302;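 active = growth inhibition above 50% at the single 2 µM test dose, taken to imply half-maximal potency below 2 µM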); settings: P. falciparum Dd2 in RBCs, LDH growth readout, 72 h; at 2 µM; active compounds read high
[2] = human hepatoma cell viability loss – ATP luminescence, cytotoxicity control for P. falciparum antimalarial project, primary screen (AID 2303;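 active = inhibition above 50%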); settings: HepG2 viability, 24-48 h, at 10 µM, active compounds read high
[3] = target: L-lactate dehydrogenase (Plasmodium falciparum (isolate CDC / Honduras)) (UniProt Q27743); test: PfLDH activity inhibition – cell lysate, 3D7 strain, counter-screen for P. falciparum growth inhibition project (AID 2304); settings: P. falciparum 3D7 crude extract, LDH APAD/NBT absorbance; at 2 µM; active compounds read high
[4] = inhibition of 3D7 malaria parasite growth – strain 3D7 (AID 2306); settings: P. falciparum 3D7 erythrocytic growth, LDH absorbance, 72 h; at 2 µM; active compounds read high
[5] = target: Calcium-dependent protein kinase 1 (Plasmodium falciparum (isolate 3D7)) (UniProt P62344); test: PfCDPK1 kinase inhibitors, biochemical, TCAMS library (AID 1159585; cut-off not given, nearly all actives have IC50 up to about 0.98 µM;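 note: inhibitors leave more ATP so luminescence rises with inhibition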); settings: recombinant PfCDPK1, Kinase-Glo ATP depletion luminescence
[6] = target: Plasmodium falciparum protein kinase 6 (PK6, PF3D7_1337100) (UniProt Q8IDW1); test: PfPK6 kinase inhibitors, biochemical, TCAMS library (AID 1159586); settings: recombinant PfPK6, Kinase-Glo ATP depletion luminescence
[7] = target: Protein kinase 7 (PK7), Plasmodium falciparum 3D7 (PF3D7_0213400) (UniProt Q7YTF7); test: inhibition of Plasmodium PK7 catalytic activity – biochemical, TCAMS antimalarial set, Kinase-Glo luminescence (AID 1159587); settings: recombinant PfPK7, Kinase-Glo ATP depletion luminescence
[8] = target: Calcium-dependent protein kinase 4 (Plasmodium falciparum (isolate 3D7)) (UniProt Q8IBS5); test: PfCDPK4 kinase inhibitors, biochemical, TCAMS library (AID 1159588; cut-off not given, nearly all actives have IC50 up to about 0.91 µM); settings: recombinant PfCDPK4, Kinase-Glo ATP depletion luminescence
Calcium-dependent protein kinase 4 (Plasmodium falciparum (isolate 3D7)), sequence (Q8IBS5 whole entry, looked up): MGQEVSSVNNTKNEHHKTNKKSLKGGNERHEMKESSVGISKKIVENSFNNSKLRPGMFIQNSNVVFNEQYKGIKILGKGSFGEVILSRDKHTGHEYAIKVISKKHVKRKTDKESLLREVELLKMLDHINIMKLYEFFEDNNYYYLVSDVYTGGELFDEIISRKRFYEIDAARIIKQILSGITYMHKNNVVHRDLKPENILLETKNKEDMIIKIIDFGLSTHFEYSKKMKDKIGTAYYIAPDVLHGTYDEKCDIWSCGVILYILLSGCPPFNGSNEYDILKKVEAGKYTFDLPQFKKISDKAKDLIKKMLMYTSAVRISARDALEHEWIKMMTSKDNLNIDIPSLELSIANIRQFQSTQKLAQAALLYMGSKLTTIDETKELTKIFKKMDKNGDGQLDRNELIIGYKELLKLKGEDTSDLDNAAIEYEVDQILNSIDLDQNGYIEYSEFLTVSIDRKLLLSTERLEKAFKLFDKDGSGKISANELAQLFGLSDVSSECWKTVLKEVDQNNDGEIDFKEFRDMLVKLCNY

L-lactate dehydrogenase (Plasmodium falciparum (isolate CDC / Honduras)), sequence (Q27743 whole entry, looked up): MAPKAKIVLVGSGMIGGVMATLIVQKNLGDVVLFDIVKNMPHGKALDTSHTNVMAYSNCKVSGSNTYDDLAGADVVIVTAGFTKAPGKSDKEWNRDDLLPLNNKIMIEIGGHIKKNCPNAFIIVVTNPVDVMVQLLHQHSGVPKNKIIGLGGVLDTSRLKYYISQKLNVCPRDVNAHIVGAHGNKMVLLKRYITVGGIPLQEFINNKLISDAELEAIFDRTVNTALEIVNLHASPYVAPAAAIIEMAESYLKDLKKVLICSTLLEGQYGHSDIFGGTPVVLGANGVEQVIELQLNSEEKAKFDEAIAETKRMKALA
Calcium-dependent protein kinase 1 (Plasmodium falciparum (isolate 3D7)), sequence (P62344 whole entry, looked up): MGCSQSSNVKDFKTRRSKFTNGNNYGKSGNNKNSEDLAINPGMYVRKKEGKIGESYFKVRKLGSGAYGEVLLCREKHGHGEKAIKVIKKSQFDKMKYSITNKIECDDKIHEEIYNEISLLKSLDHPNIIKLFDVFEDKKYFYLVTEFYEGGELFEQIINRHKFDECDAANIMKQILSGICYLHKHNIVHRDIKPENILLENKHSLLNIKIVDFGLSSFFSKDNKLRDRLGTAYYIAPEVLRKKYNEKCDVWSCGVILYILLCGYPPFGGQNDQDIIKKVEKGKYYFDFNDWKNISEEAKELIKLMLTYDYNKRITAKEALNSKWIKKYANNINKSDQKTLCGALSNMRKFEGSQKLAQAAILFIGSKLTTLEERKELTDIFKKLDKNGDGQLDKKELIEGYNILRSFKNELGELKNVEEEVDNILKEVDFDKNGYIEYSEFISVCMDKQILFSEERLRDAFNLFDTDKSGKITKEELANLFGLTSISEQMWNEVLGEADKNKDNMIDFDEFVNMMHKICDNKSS
Protein kinase 7 (PK7), Plasmodium falciparum 3D7 (PF3D7_0213400), sequence (Q7YTF7 1-343): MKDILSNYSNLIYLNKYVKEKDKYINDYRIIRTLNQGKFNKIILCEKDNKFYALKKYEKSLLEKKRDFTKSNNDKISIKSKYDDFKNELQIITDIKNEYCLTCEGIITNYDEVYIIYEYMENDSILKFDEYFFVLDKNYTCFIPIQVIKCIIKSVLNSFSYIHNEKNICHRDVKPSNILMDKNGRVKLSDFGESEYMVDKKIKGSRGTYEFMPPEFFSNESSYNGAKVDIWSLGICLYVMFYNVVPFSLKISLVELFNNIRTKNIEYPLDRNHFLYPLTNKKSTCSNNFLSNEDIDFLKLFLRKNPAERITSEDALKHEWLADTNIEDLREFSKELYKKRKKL
Plasmodium falciparum protein kinase 6 (PK6, PF3D7_1337100), sequence (Q8IDW1 1-305): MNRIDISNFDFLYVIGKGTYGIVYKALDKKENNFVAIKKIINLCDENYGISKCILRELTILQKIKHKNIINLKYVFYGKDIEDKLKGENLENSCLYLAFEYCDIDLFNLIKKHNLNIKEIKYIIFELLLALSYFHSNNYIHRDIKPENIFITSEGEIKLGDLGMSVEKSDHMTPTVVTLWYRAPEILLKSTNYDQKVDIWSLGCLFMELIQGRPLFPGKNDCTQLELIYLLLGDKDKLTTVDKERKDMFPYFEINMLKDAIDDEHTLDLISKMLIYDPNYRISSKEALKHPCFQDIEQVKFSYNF

SMILES | growth inhibition [1] | inhibition [2] | inhibition [3] [%] | growth inhibition [4] | outcome [5] | outcome [6] | outcome [7] | outcome [8]
COc1ccc2nccc([C@@H](O)CN3CCC(NCc4ccc5c(c4)sc(=O)n5C)CC3)c2c1 | 72% (active) | 10% | -6 | 100% (active) | inactive | inactive | inactive | inactive
O=C(NCCN1CCCC1)c1cccc(-c2ccc(-c3nc4ccccc4[nH]3)s2)c1 | 13% | 27% | 4 | 96% (active) | inactive | inactive | inactive | inactive
CC(C)(C)C(=O)Nc1c(-c2cc(=O)oc3cc4c(cc23)CCC4)oc2ccccc12 | 100% (active) | -5% | 3 | 101% (active) | inactive | inactive | inactive | inactive
OC(CNCc1ccccc1OCc1ccccc1)c1cccc(Cl)c1 (stereo not given) | 100% (active) | -6% | 7 | 100% (active) | inactive | inactive | inactive | inactive
CCOC(=O)c1cn(CC)c2cc(OCc3ccccc3)ccc2c1=O | 96% (active) | 2% | 2 | 97% (active) | inactive | inactive | inactive | inactive
COCCNCc1ccc(-c2ccc(CNc3ccc4ncccc4c3)cc2)cc1 | 4% | 41% | -4 | 85% (active) | inactive | inactive | inactive | inactive
COc1cccc(-c2ccc3c(-c4cccc(S(C)(=O)=O)c4)cnc(N)c3c2)c1 | 21% | 45% | -6 | 96% (active) | inactive | inactive | inactive | inactive
O=C(Nc1ccccc1)N(Cc1ccc(-c2cccc(CNC3CCCC3)c2)cc1)C1CCN(Cc2ccccc2)CC1 | 67% (active) | 43% | 1 | 101% (active) | inactive | inactive | inactive | inactive
Clc1cc(Cl)c2cc(CN[C@H]3CCC[C@@H]3CNc3nc4ccccc4[nH]3)[nH]c2c1 | 58% (active) | 85% (active) | -1 | 99% (active) | inactive | inactive | inactive | inactive
COc1cc(Nc2ncc3c(C)nc(-c4cc5ccccc5[nH]4)n3n2)cc(OC)c1OC | 65% (active) | 19% | 7 | 91% (active) | inactive | inactive | inactive | inactive
CCCCCCn1c(Sc2ccc(C#N)c([N+](=O)[O-])c2)nnc1-c1ccc(OC)cc1 | 51% (active) | 19% | 2 | 95% (active) | inactive | inactive | inactive | inactive
COc1ccccc1-n1ccnc1SCC(=O)Nc1cc(C(F)(F)F)ccc1Cl | 97% (active) | -2% | 2 | 97% (active) | inactive | inactive | inactive | inactive
O=C(/C=C/c1ccc(Cl)c(Cl)c1)NCCCCCN1CCCN(C(=S)Nc2cccc(Cl)c2)CC1 | 7% | 19% | 0 | 93% (active) | inactive | inactive | inactive | inactive
CC(C)c1ccc(NC(=O)c2ccc(CN3CCCN(Cc4cccc(O)c4)CC3)cc2)cc1 | 58% (active) | 51% (active) | -4 | 100% (active) | inactive | inactive | inactive | inactive
COc1cccc(-c2csc(C(=O)NC3CCCCN(Cc4ccc(C(C)(C)C)cc4)C3)c2)c1 (stereo not given) | 66% (active) | 9% | -2 | 97% (active) | inactive | inactive | inactive | inactive
Cc1cccc2[nH]c(-c3cccc(-c4ccc(NC(=O)C(C)CN5CCOCC5)cc4)c3)nc12 (stereo not given) | 30% | 7% | 2 | 93% (active) | inactive | inactive | inactive | inactive
COc1ccc2nccc([C@@H](O)CN3CCC(NC(=O)c4cccc(C(=O)c5ccccc5)c4)CC3)c2c1 | 99% (active) | 13% | 2 | 99% (active) | inactive | inactive | inactive | inactive
CCOc1cc(NC(=O)Nc2ccnc3ccccc23)cc(OC)c1 | 73% (active) | -7% | 3 | 98% (active) | inactive | inactive | inactive | inactive
CSC1=NC(=Nc2ccccc2C)C2(CCC(C(C)(C)C)CC2)N1c1ccccc1Cl (stereo not given) | 89% (active) | 3% | 4 | 96% (active) | inactive | inactive | inactive | inactive
O=C(Nc1cccc(CN2CCN(C(=O)c3ccccc3)CC2)c1)c1ccco1 | 42% | 6% | -2 | 95% (active) | inactive | inactive | inactive | inactive

SMILES | growth inhibition [1] | inhibition [2] | inhibition [3] [%] | growth inhibition [4] | outcome [5] | outcome [6] | outcome [7] | outcome [8]
Clc1ccc(CNc2nc(NCCc3cnc[nH]3)nc(N3CCCC4CCCCC43)n2)cc1 (stereo not given) | 100% (active) | 10% | 4 | 101% (active) | inactive | inactive | inactive | inactive
O=C(Nc1ccc(F)cc1)c1ccc(C(=O)NC2CCN(CC3CCCCC3)CC2)cc1 | 0% | 34% | -7 | 99% (active) | inactive | inactive | inactive | inactive
CSc1ccc(CN2CCC(CNC(=O)c3cc(-c4ccccc4F)cs3)C2)cc1 (stereo not given) | 13% | 32% | 2 | 90% (active) | inactive | inactive | inactive | inactive
N#Cc1ccc2c(c1)CCN(CCC1CCC(NC(=O)/C=C/c3nc4ccccc4s3)CC1)CC2 (stereo not given) | -2% | 6% | -4 | 90% (active) | inactive | inactive | inactive | inactive
Cc1cc(NC(=O)Nc2ccc(Cl)cc2F)c2ccccc2n1 | 71% (active) | 10% | 2 | 100% (active) | inactive | inactive | inactive | inactive
CN(C)c1ccc(-c2csc(C(=O)NCC3CCN(CC4CCCCC4)C3)c2)cc1 (stereo not given) | 28% | 35% | 1 | 86% (active) | inactive | inactive | inactive | inactive
CC(C)COc1ccc(Cl)cc1Cc1ccc(-c2nc3ccc(N4CCN(C)CC4)cc3[nH]2)o1 | 41% | 6% | 0 | 102% (active) | inactive | inactive | inactive | inactive
Nc1ccc2nc(C=Cc3ccccc3)[nH]c2c1 | 89% (active) | 7% | 1 | 92% (active) | inactive | inactive | inactive | inactive
CC(=O)Nc1ccc(Nc2cc(C)nc(Nc3ccc(NC(C)=O)cc3)n2)cc1 | 65% (active) | 4% | -2 | 99% (active) | inactive | inactive | inactive | inactive
NC(=NCc1ccccc1)Nc1cccc(Cc2ccccc2)n1 | 52% (active) | 57% (active) | 0 | 85% (active) | inactive | inactive | inactive | inactive
Cc1cc(N2CCCC2=O)ccc1-c1ccc(C(=O)N2CCC(Oc3cccc(Cl)c3)CC2)cc1 | 98% (active) | 34% | -3 | 99% (active) | inactive | inactive | inactive | inactive
CCc1cc2c(=O)c(-c3nc(C)cs3)c([C@H](N)Cc3ccc(O)cc3)oc2cc1O | 19% | 11% | 1 | 101% (active) | inactive | inactive | inactive | inactive
CCOC(=O)C1=C(C)NC2=C(C(=O)CC(C)(C)C2)C1c1ccc(Cl)cc1 (stereo not given) | 84% (active) | 4% | 1 | 96% (active) | inactive | inactive | inactive | inactive
CSc1ccc(CN2CCC(NC(=O)c3ccc(-c4cccc(Cl)c4)s3)CC2)cc1 | 19% | 75% (active) | -2 | 86% (active) | inactive | inactive | inactive | inactive
CCOc1ccc(-c2nc(NC(=O)COc3ccc(OC)cc3)sc2C)cc1 | 87% (active) | 0% | -9 | 99% (active) | inactive | inactive | inactive | inactive
O=C(Nc1ccccc1)N(Cc1cccc(-c2ccc(CNCc3ccc4c(c3)OCO4)cc2)c1)C1CCN(Cc2ccccc2)CC1 | 82% (active) | 27% | 7 | 102% (active) | inactive | inactive | inactive | inactive
CC(C)(C)OC(=O)N1CCN(c2ccccc2NC(=O)c2cccc(C(F)(F)F)c2Oc2ccc(F)cc2)CC1 | 9% | 3% | -8 | 100% (active) | inactive | inactive | inactive | inactive
COc1ccc(C2CC(=O)C3=C(C2)NC(C)=C(C(=O)OC2CCCC2)C3c2ccc(O)cc2)cc1OC (stereo not given) | 92% (active) | -9% | -7 | 97% (active) | inactive | inactive | inactive | inactive
O=C(Nc1ccc(C(=O)Oc2ccc3ccccc3c2)cc1)N[C@@H](Cc1ccc(O)cc1)C(=O)NC1CCN(Cc2ccc(O)cc2)C1 (stereo not given in full) | 1% | 1% | -2 | 86% (active) | inactive | inactive | inactive | inactive
O=C(N[C@H](Cc1ccc(Cl)cc1)C(=O)N1CCN(c2ccnc3cc(Cl)ccc23)CC1)[C@H]1Cc2ccccc2CN1 | 41% | 16% | 5 | 85% (active) | inactive | inactive | inactive | inactive
